Test results taken from the supplement of paper PMC3545927.
Some of the results follow. No count for the full screen is at hand.

Molecular target: furin, P09958
Assay: furin cleavage Z-score vs untreated control; higher = more cleavage, active = 3.5 or more, inactive = 1 or less, 8 variable residues between constant flanks
Outline: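 Cleavage by purified furin was measured on 8-mer peptides fused to a cDNA oligonucleotide and held on magnetic beads by their N-terminus. Reactions (0.01 ml, 1:10 enzyme:substrate) ran 7.5, 15 or 30 min in 50 mM HEPES pH 7.5 with CaCl2 and NaCl. Released DNA was adapter-tagged by PCR and sequenced, with read counts giving abundance. Log counts versus furin-free reactions were lowess-adjusted and scaled by median absolute deviation to give the cleavage Z-score.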

furin, P09958, sequence (P09958 whole entry): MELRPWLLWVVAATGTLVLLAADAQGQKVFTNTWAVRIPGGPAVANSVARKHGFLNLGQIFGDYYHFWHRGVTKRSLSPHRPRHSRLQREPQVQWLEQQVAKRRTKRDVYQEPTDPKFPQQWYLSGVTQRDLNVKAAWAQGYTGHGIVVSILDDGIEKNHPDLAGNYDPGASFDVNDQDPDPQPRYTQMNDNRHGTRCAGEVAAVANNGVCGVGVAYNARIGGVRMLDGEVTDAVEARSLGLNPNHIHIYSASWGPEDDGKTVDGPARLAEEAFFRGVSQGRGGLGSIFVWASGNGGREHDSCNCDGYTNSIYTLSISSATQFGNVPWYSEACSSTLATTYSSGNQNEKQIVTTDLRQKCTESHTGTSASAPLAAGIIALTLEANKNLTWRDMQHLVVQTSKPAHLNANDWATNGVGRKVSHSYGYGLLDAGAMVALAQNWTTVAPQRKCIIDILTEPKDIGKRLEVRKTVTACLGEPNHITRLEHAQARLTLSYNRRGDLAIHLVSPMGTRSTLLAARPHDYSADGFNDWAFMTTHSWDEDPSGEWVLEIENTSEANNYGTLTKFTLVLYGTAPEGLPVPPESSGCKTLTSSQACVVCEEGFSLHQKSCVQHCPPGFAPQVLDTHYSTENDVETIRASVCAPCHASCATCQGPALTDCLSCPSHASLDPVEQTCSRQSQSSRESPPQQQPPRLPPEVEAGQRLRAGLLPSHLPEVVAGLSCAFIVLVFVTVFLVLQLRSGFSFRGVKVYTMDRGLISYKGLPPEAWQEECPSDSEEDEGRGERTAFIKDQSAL

Row | Sequence | furin cleavage Z-score (7.5 min) | furin cleavage Z-score (15 min) | furin cleavage Z-score (30 min)
1 | CALVETWKKPAGNASASA [HC1309] | 0.819 (inactive) | 0.268 (inactive) | -0.773 (inactive)
2 | CAGIPFVSCQAGNASASA [HC1163] | -0.0749 (inactive) | 0.44 (inactive) | -1.36 (inactive)
3 | CATREVPCHRAGNASASA [HC2438] | 0.921 (inactive) | 2.06 | 2.03
4 | CALGIRSFRNAGNASASA [TR6] | 1.49 | 1.8 | -0.165 (inactive)
5 | CALINVRKRNAGNASASA [FS-1357] | 0.912 (inactive) | 2.51 | 1.58
6 | CAVGIYLLPNAGNASASA [HC1662] | 0.402 (inactive) | 0.33 (inactive) | -0.482 (inactive)
7 | CAKGGRRSRNAGNASASA [FS-340] | 4.05 (active) | 5.15 (active) | 6.68 (active)
8 | CADPRRRSRNAGNASASA [HC216] | 4.59 (active) | 5.65 (active) | 5.55 (active)
9 | CALGGRRKRNAGNASASA [FS-1356] | 11.1 (active) | 12.5 (active) | 7.53 (active)
10 | CAKGGRKPARAGNASASA [HC1446] | -0.269 (inactive) | -0.328 (inactive) | -1.51 (inactive)
11 | CAPDLGVRVCAGNASASA [HC1452] | -1.67 (inactive) | -0.653 (inactive) | -0.786 (inactive)
12 | CARFDRSSGPAGNASASA [FS-3220] | -0.295 (inactive) | 1.66 | 0.428 (inactive)
13 | CARVFRQVEKAGNASASA [FS-2386] | -1.6 (inactive) | -2.06 (inactive) | -1.6 (inactive)
14 | CARFDRSVEKAGNASASA [FS-2013] | 2.17 | 0.744 (inactive) | 3.51 (active)
15 | CARFRRDLVKAGNASASA [FS-1892] | 3.6 (active) | 6.06 (active) | 7.08 (active)
16 | CARFRREVEKAGNASASA [FS-2490] | 9.16 (active) | 8.26 (active) | 9.23 (active)
17 | CARNIRSGVHAGNASASA [FS-3006] | -0.391 (inactive) | -0.599 (inactive) | -0.61 (inactive)
18 | CAEVVTSTWNAGNASASA [HC2261] | -0.954 (inactive) | 1.01 | 0.548 (inactive)
19 | CAGGVVLVGLAGNASASA [HC570] | -0.221 (inactive) | 0.261 (inactive) | -0.661 (inactive)
20 | CAEPRRQRRLAGNASASA [FS-1118] | 3.93 (active) | 4.47 (active) | 4.27 (active)
21 | CASRGRLRRLAGNASASA [FS-1572] | 4.39 (active) | 6.32 (active) | 6.52 (active)
22 | CAGDSRQRRLAGNASASA [FS-424] | -0.0244 (inactive) | 0.999 (inactive) | 0.163 (inactive)

Row | Sequence | furin cleavage Z-score (7.5 min) | furin cleavage Z-score (15 min) | furin cleavage Z-score (30 min)
23 | CAFLTRLRRPAGNASASA [FS-769] | -0.966 (inactive) | -0.023 (inactive) | 0.341 (inactive)
24 | CAWQRRLRRLAGNASASA [FS-895] | 3.85 (active) | 5.94 (active) | 6.13 (active)
25 | CALPSRETRYAGNASASA [FS-1364] | 2.17 | 1.29 | -0.268 (inactive)
26 | CALPSRLRRMAGNASASA [FS-55] | 9.43 (active) | 11.4 (active) | 8.99 (active)
27 | CAPRWIWFCLAGNASASA [HC1655] | 2.54 | 0.216 (inactive) | 2.32
28 | CADYEPPVVHAGNASASA [HC1313] | -0.331 (inactive) | -1.03 (inactive) | 0.818 (inactive)
29 | CARKKRSGRHAGNASASA [FS-2968] | 8.42 (active) | 11.9 (active) | 8.64 (active)
30 | CARKKRVHFHAGNASASA [FS-2271] | -0.215 (inactive) | -0.15 (inactive) | 0.343 (inactive)
31 | CAKKSRSGRHAGNASASA [FS-1635] | 1.49 | 3.83 (active) | 4.08 (active)
32 | CAKKSRAERKAGNASASA [FS-676] | -0.262 (inactive) | -0.389 (inactive) | 0.536 (inactive)
33 | CAKKSRKSRPAGNASASA [FS-43] | -1.56 (inactive) | -0.706 (inactive) | -1.33 (inactive)
34 | CAYGMWPLLLAGNASASA [HC556] | 1.73 | 0.0218 (inactive) | -0.323 (inactive)
35 | CATTPCSGHWAGNASASA [HC1915] | -0.316 (inactive) | 1.87 | 0.16 (inactive)
36 | CAAHGIDPNIAGNASASA [HC796] | -0.768 (inactive) | -0.681 (inactive) | 0.0731 (inactive)
37 | CATTPCDGSWAGNASASA [HC72] | 0.037 (inactive) | 1.11 | 0.507 (inactive)
38 | CAMEECSLHLAGNASASA [HC1725] | -0.0304 (inactive) | 0.668 (inactive) | 0.792 (inactive)
39 | CARYGRCKRDAGNASASA [FS-715] | 15.2 (active) | 15.5 (active) | 11.9 (active)
40 | CAREGRSKALAGNASASA [FS-2911] | 0.205 (inactive) | 2.53 | 0.493 (inactive)
41 | CAREGRLKRDAGNASASA [FS-1256] | 11.7 (active) | 13 (active) | 11 (active)
42 | CAKRSHLKRDAGNASASA [FS-680] | 6.24 (active) | 7.72 (active) | 6.62 (active)
43 | CAKQLRLKRDAGNASASA [FS-814] | 15 (active) | 13.5 (active) | 10.4 (active)
44 | CARYGRFLQPAGNASASA [FS-3134] | 0.584 (inactive) | 1.53 | 0.786 (inactive)
